Measurements reported in the supplement of paper PMC5499739.
Over roughly 16,000 sequences, “Z-score” has its median near -0.37; the highest 2% begin near 3.1. The full list was thinned out, with the highest values kept by preference.

test system: RBM10 RRM1-ZnF-RRM2 (GST-tagged construct); assay: RNAcompete 7-mer binding Z-score; higher = stronger binding preference
In short: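 GST-tagged RBM10 constructs (20 pmol) and a designed pool of 241 399 RNAs up to 41 nt (1.5 nmol) were allowed to bind for 30 min at 4°C in 1 ml Hepes pH 7.8 buffer with glutathione Sepharose beads. After four 2-min washes at 4°C, bound RNA was identified by microarray hybridisation. Enrichment was scored per heptamer motif as a one-sided Z-score across the probes containing it.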

| Sequence | RNAcompete 7-mer binding Z-score |
| --- | --- |
| GCCUAUU | -0.901 |
| CAGGUAG | 2.68 |
| GAUUGCC | -0.672 |
| CACGGGA | 1.66 |
| UCUUUAA | -0.803 |
| AUGGAAG | 3.16 |
| GGGUAUC | 2.16 |
| CGAGCGU | 0.166 |
| UCAACCC | -0.752 |
| CCGCAUA | -0.817 |
| GAUGGUG | 2.77 |
| CCGUUAA | -0.77 |
| GGAGGAG | 2.84 |
| ACAGGGG | 3.19 |
| UCACAAG | -0.256 |
| UUCCACA | -0.508 |
| AAAGGUU | 3.09 |
| UGGAACG | 1.92 |
| AGAAUGG | 3.51 |
| GAGGUGU | 2.31 |
| AGGAUAG | 2.21 |
| CCACGAA | -0.544 |
| GGCGGCA | 1.12 |
| UGUGGUA | 0.833 |
| ACAGGGA | 3.47 |

| Sequence | RNAcompete 7-mer binding Z-score |
| --- | --- |
| GUGAGGC | 1.86 |
| CGGCGGG | 1.97 |
| GGGGGGU | 3.13 |
| UGAGGGA | 4.05 |
| AGGCAGG | 1.77 |
| CUGAAGG | 0.902 |
| UGGGUGG | 4 |
| UCUGGUC | -0.522 |
| CUUCCUU | -0.759 |
| CGAGAGG | 1.46 |
| CGUAAUC | -0.511 |
| UGCGCUU | -0.744 |
| AGGAUGC | 0.887 |
| GAGGGCA | 1.99 |
| UGCCACU | -0.741 |
| AUGGGAC | 2.47 |
| UCGGGUA | 1.57 |
| AGCAACG | 0.359 |
| CGGGUGG | 3.24 |
| UUGGUGA | 1.39 |
| AGAGGGU | 2.21 |
| AGGGUAU | 3.41 |
| GAGCGGA | 3.55 |
| CCGAACU | -0.839 |
| UCGAGGG | 1.93 |

| Sequence | RNAcompete 7-mer binding Z-score |
| --- | --- |
| AGGUUUC | 0.184 |
| CAAGGGA | 2.5 |
| GGGGUGU | 3.53 |
| CUUAGCU | -0.832 |
| CACGGGG | 2.77 |
| GGGGAUA | 3.16 |
| UGGGAAG | 3.99 |
| UCGGGUU | 0.916 |
| AUAUUAG | 0.0313 |
| GAAUAGG | 3.18 |
| CUAGAUU | -0.661 |
| CAAUGGA | 1.4 |
| GAAAAGG | 4.73 |
| AUGGUGC | 0.789 |
| GGGGGUC | 2.06 |
| CGGAGCG | 1.45 |
| AUGGGGG | 3.84 |
| CGGCACA | 0.133 |
| CACCAUC | -0.734 |
| GCGCGGC | 0.811 |
| AUGGGUG | 3.74 |
| GAGAAGG | 4.54 |
| GACGGCG | 0.836 |
| GUGGUGC | 1.68 |
| ACAGUAA | 0.0677 |

| Sequence | RNAcompete 7-mer binding Z-score |
| --- | --- |
| AGUCUGU | -0.482 |
| AAUAGGC | 0.924 |
| CUGUCCU | -0.817 |
| GAUGGGU | 3.01 |
| AUUGGUG | 1.84 |
| GGUGGGA | 3.75 |
| GAGGGAG | 3.04 |
| CCCUCUU | -0.89 |
| CUAACGA | -0.566 |
| AAGGGAU | 3.44 |
| GGCAAGG | 3.47 |
| CAGUCUU | -0.857 |
| GUAUGGG | 4.06 |
| UGAUUAA | -0.118 |
| CUAACCC | -0.766 |
| GAGAUGG | 4 |
| GGUGGGG | 4.34 |
| CGGGGGA | 2.53 |
| GGCGGGC | 1.97 |
| GCGUGGA | 2.22 |
| AUGUAGA | 0.243 |
| GGACCGU | 0.0532 |
| UCGGCCG | -0.795 |
| UGAAGGA | 2.95 |
| UCGGGUC | 0.512 |

| Sequence | RNAcompete 7-mer binding Z-score |
| --- | --- |
| GGUGCCC | 0.0495 |
| GCUCUCA | -0.526 |
| AGUCGCA | -0.122 |
| AUGGAAC | 2.02 |
| UGGGGAU | 3.05 |
| GGGGAGG | 3.33 |
| UACACAU | -0.5 |
| GGUUAGG | 4.22 |
| CAUAAGG | 0.548 |
| GGCUAAA | 0.661 |
| CCAGGGU | 1.18 |
| AAUAGGG | 3.5 |
| ACAGUUC | -0.672 |
| GUGGCGC | 1.46 |
| AUGGGCG | 3 |
| CGAACUC | -0.719 |
| AUAGGGA | 2.9 |
| GACGAGA | 0.691 |
| UAACAGG | 1.14 |
| CCGGGUA | 0.814 |
| AGGAUAA | 1.21 |
| AAAGCCU | -0.734 |
